ALDH1A1 inh – qHTS Assay for Inhibitors of Aldehyde Dehydrogenase 1 (ALDH1A1); Potency, µM (titrated, usually from 75.3 µM), for inactives: top-dose activity, negative = inhibition, hits mostly inhibitors; Purified ALDH1A1, NADH fluorescence, propionaldehyde substrate; hit rate 7.3% among 220,000;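 note: potency is the fitted concentration of half-maximal effect; plate controls were no enzyme wells and a reference inhibitor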
PNC assembly inh – High Content Assay for Compounds that inhibit the Assembly of the Perinucleolar Compartment. PC3M PTB-GFP, PNC prevalence imaging, 16 h; active compounds read low. activity change (PNC), negative = inhibition, % at 10 µM. hit rate 3.1% among 140,000. AID 2417, 2010;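 active = readout at or below -70, meaning at least 70% loss of cells showing the perinucleolar compartment, a nuclear body marking cancer cells; inconclusive = readout between -30 and a set limit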;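 note: plate controls were DMSO wells for no effect and camptothecin positive control wells for full effect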
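PC3M cells stably expressing PTB-GFP, 750–1000 cells/well, treated 16 h at 37 °C with compound (23 nl of library stock), in duplicate. After paraformaldehyde fixation and Hoechst stain, imaged at 20x; PNC prevalence scored by image analysis.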
HPGD inh – qHTS Assay for Inhibitors of HPGD (15-Hydroxyprostaglandin Dehydrogenase); Potency, µM, for inactives: at the highest dose activity change, negative = inhibition, usual class: inhibitors; hit rate 4.3% among 150,000; purified HPGD, NADH fluorescence kinetic, PGE2 substrate; 15-hydroxyprostaglandin dehydrogenase [NAD(+)] (Homo sapiens), P15428; note: potency is the fitted concentration of half-maximal effect
Target sequence (P15428 whole entry, looked up): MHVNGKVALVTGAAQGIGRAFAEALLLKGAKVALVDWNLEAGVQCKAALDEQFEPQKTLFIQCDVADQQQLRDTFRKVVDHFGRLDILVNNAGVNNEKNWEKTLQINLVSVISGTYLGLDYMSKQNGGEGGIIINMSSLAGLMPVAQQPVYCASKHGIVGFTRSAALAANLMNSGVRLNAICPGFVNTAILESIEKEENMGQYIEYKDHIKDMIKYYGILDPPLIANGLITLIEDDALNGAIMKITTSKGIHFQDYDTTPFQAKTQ
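20 nM HPGD preincubated 15 min at room temperature with compound in 50 mM Tris-HCl pH 8, 0.01% Tween 20. Started with 1 mM NAD+ and 30 uM prostaglandin E2; NADH fluorescence (360/450 nm) read 5 times over 30-s intervals, last minus first.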
* marks the source's active call; other numbers are inactive results; ? = inconclusive; nt = no result shown; [ ] = dose if it differs, or a comment. Sampled rows, rich in hits. Any-hit rate of the full collection: about 11%. Unless noted, calls come from the whole dose curve; as a rule, active = well fitted inhibition curve with a large enough effect (not every such curve was filed as active); inconclusive = small, poorly fitted or top-dose-only effect, or another doubt; inactive = no such curve, though single readings can be large or run the other way. Unless noted, % is set by controls: 0 for no effect and ±100 for the full control effect.

SMILES | ALDH1A1 inh | PNC assembly inh | HPGD inh
O=C(N/N=C/c1cccs1)/C(=C/c1ccccc1)NC(=O)c1ccccc1 | 0.6% | -9.1 | -12.0%
O=CN1CCN(C[C@H](O)CN2CCCCC2)CC1 | -8.2%[13.5 µM] | nt | -4.0%
CCOC(=O)/C(=C/C=C1\Sc2cc(OCC)c(OCC)cc2N1CC)C(C)=O | -7.3% | nt | nt
Cc1ccc(-n2nnc3c(SCC(=O)NCC4CCCO4)ncnc32)cc1 (stereo unspecified) | 1.2% | 4.3 | 1.26µM*
CS(=O)(=O)Nc1ccc(Br)cc1C(=O)c1ccccc1 | 21.5% | -83.7* | -15.6%
Cc1c(OCc2ccccc2)cccc1OCc1ccccc1 | 4.7%[13.5 µM] | 58.2 | -11.4%
COP(=O)(OC)C(Nc1ccc(C)cc1)c1ccc([N+](=O)[O-])cc1 (stereo unspecified) | ? | 3.4 | -2.6%
CCOC(=O)CCN1C(=O)[C@H]2[C@H]3[C@H](O)[C@H](O)C/C(=N/O[C@@H]4O[C@@H](COC(C)=O)[C@@H](OC(C)=O)[C@@H](OC(C)=O)[C@H]4OC(C)=O)[C@H]3CC[C@@H]2C1=O | -0.4%[13.5 µM] | nt | nt
C[N+](C)(C)/N=C\c1ccc(O)c(O)c1 | 6.9%[13.5 µM] | nt | -4.2%
O=C(NC1CCCCCC1)C1CCN(S(=O)(=O)c2cccc3cccnc23)CC1 | ? | 45.4 | -5.1%
C/C(=N\NC(=O)COc1ccccc1-c1ccccc1)c1ccccn1 | 2.51µM* | nt | nt
Cc1ccc(C(=O)NCC(=O)NCC(=O)OCC(=O)c2ccc(Br)cc2)cc1 | 12.8% | -13.3 | -15.4%
c1ccc(-n2nnnc2SCc2cn3ccccc3n2)cc1 | 3.98µM* | 34.0 | -7.0%
Cc1nc(NC(=O)CSc2ccccc2N)sc1C | 22.4µM* | -25.5 | -18.8%
O=C(O)C(c1ccccc1)C(c1ccccc1)c1ccccc1 (stereo unspecified) | 11.2% | nt | nt
Cc1ccc(NC(=O)CCn2cccc2)cc1C | 7.5% | -26.5 | -20.1%
CC(C)Sc1nc2sc(-c3ccccc3)cc2c(=O)n1N | -11.5% | -106.0* | -24.7%
O=c1cc(-c2cccc(F)c2)[nH]c2ccc(Cl)cc12 | ? | nt | -7.5%
O=C(O)c1ccc(N[C@@H]2OC[C@@H](O)[C@@H](O)[C@@H]2O)cc1 | 3.3% | nt | -6.5%
Cc1ccc(NC(=S)N2CCC(c3ccccc3)C2)c(Cl)c1 (stereo unspecified) | -7.5% | nt | nt
CCNc1nc(NC(C)CC)nc(ON=C(C)C)n1 (stereo unspecified) | 7.5% | nt | nt
O=C(CCc1nnc(-c2ccc3c(c2)OCO3)o1)NC(c1cccnc1)C(F)(F)F (stereo unspecified) | 3.7% | nt | nt
Cc1cc2cc(CN(Cc3cccs3)S(=O)(=O)c3ccc4c(c3)OCCO4)c(=O)[nH]c2cc1C | 0.0% | ? | -9.5%
CCc1ccc(-c2nc(CN3CCC(C(=O)NCc4ccccc4OC)CC3)c(C)o2)cc1 | ? | -97.5* | -8.5%
COc1ccc(/C=C/C(=O)OCC(=O)Nc2ccc(C)cc2)cc1S(=O)(=O)N1CCOCC1 | 12.2% | 33.6 | -1.5%
SMILES | ALDH1A1 inh | PNC assembly inh | HPGD inh
Cc1n[nH]c(=O)[nH]c1=O | 10.6%[20.9 µM] | nt | -5.2%
O=C(NC1=NCCS1)c1ccccc1OCc1ccccc1Cl | -8.6% | nt | nt
CCOC(=O)C(=NCCCN(C)C)NNc1ccc(Br)cc1 | ? | 42.4 | -5.3%
NCCCCCc1cnc[nH]1 | 2.8% | nt | -3.9%
Cc1cc(N2C(=O)C(O)=C(C(=O)c3ccco3)C2c2ccc(O)cc2)no1 (stereo unspecified) | -0.8% | -14.7 | -11.1%
Cc1nnc2n(-c3ccccc3)c(=O)c3c4c(sc3n12)CCCC4 | -5.2% | 34.9 | -3.4%
Cn1c(-c2cnn(-c3ccccc3)c2-n2cccc2)n[nH]c1=S | 22.4µM* | nt | nt
COC(=O)Nc1ccc(S(=O)(=O)N2CCCCC2)cc1 | 6.2% | 19.5 | -4.0%
COC(=O)c1ccc(C(NC(=O)OCc2ccccc2)/C(=C/[C@@H](C)C(=O)N(C)Cc2cccnc2)c2cccnc2)cc1 (stereo partly specified) | -0.1% | nt | -2.7%
COC(=O)/C(=C\c1ccc(O)cc1)c1nc2ccccc2[nH]1 | 11.9µM* | nt | nt
O=C(CSc1n[nH]c(-c2cccnc2)n1)Nc1ccccc1 | 1.4% | -29.7 | 10µM*
COc1cccc(NC(=O)C(c2ccccc2)N2CCNC(=O)C2)c1 (stereo unspecified) | -6.0% | nt | nt
Cn1c(=O)c(C(=O)c2ccccc2)nc2ccccc21 | 0.4% | ? | -21.1%
COc1ccccc1C1C(C(=O)c2cc3ccccc3o2)=C(O)C(=O)N1CCN(C)C (stereo unspecified) | 20µM* | 16.1 | -12.7%
COCCNC(=S)Nc1ccccc1Cc1ccccc1 | 0.3% | nt | nt
Cc1cc(C)nc(-n2ncc3c2CC(c2ccc(F)cc2)CC3=O)n1 (stereo unspecified) | -5.0% | nt | nt
Clc1cc(Sc2ccc(Br)cc2)nnc1-c1ccccc1 | 1µM* | -13.5 | -21.5%
CCOc1cccc(N2C(=O)CC(n3cnc4ccccc43)C2=O)c1 (stereo unspecified) | -10.5% | -19.2 | -8.9%
COCCNc1ncncc1-c1c(C)noc1C | 6.2% | nt | nt
O=C(Nc1ccc(S(=O)(=O)N2CCc3ccccc32)cc1)c1ccc2c(c1)OCO2 | 17.8µM* | ? | -8.4%
CCOCCCNC(=O)C(c1ccc(C)cc1)N(Cc1cccs1)C(=O)CNC(C)=O (stereo unspecified) | -2.9% | -11.3 | -5.1%
N#C/C(=C/c1ccc(N2CCOCC2)o1)c1ccc(Br)cc1 | 15.8µM* | 29.7 | ?
Cn1c(=O)c2c(ncn2Cc2ccc(Cl)cc2)n(C)c1=O | 3.8% | nt | nt
CC(=O)Nc1ccc(NC(=O)C(C)N2CCN(S(=O)(=O)c3ccc(C)cc3)CC2)cc1 (stereo unspecified) | -15.6% | nt | nt
O=C(/C=C/c1ccc2c(c1)OCO2)Nc1c(C(=O)O)[nH]c2ccccc12 | ? | -24.7 | 15.8µM*
SMILES | ALDH1A1 inh | PNC assembly inh | HPGD inh
CC1(C)C(=O)Nc2ccccc2N1C(=O)COc1ncnc2c(Cl)cc(Cl)cc12 | 28.2µM* | 8.1 | nt
COc1ccccc1CNC(=O)COc1ccccc1OC | 2.4% | 33.9 | -9.2%
Cc1ccc(/C=C/C(=O)NCc2cccs2)cc1 | ? | -15.6 | 14.1µM*
Cc1ccc(NC(=O)COC(=O)CSC(=S)N2CCOCC2)cc1 | -9.1% | nt | nt
Cc1cc(C)nc(-n2ncc3c2CC(c2ccccc2)CC3=O)n1 (stereo unspecified) | -23.4% | 16.0 | 28.2µM*
Cc1ccc(S(=O)(=O)Cn2nnnc2CN2CCOCC2)cc1 | -15.2% | ? | -3.5%
CCOC(=O)N1CCN(C2CC(=O)N(c3ccc(C)cc3)C2=O)CC1 (stereo unspecified) | ? | ? | -0.8%
Cc1cccc(NC(=S)N2CCCN(c3ncccc3[N+](=O)[O-])CC2)c1 | 14.1µM* | nt | nt
C=C(C)CSc1ncc(-c2cccc(C(F)(F)F)c2)cn1 | ? | -27.3 | -6.5%

Screening data as filed in PubChem.
